Active and inactive are the calls of the source.

Test [1] can be described thus: optical density shifts of acrAB sulA E. coli – strain DRC41, OD650, 48 h, E. coli filamentation inducer project, primary screen (AID 1152).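 Also: E. coli MC1000 strain DRC41 lacking acrAB efflux pump and sulA.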 The following applies: higher = more signal, called active from +8 up or from −8 down.
The nature of test [2]: probe aLefty1 binding on compound microarray – biochemical, small-molecule microarray, 635/667 nm fluorescence, primary screen (AID 1153).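 Also: score merges spot fluorescence with signal-to-noise ratio from the scanned slide images.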 To be noted: higher = more signal.
A short description of test [3]: plasmodial surface anion channel blockers, osmotic lysis – cell-based, P. falciparum Indochina, OD700, 1 h, primary screen (AID 1154). To be noted: P. falciparum Indochina infected RBC osmotic lysis, higher = more signal, called active from +8 up or from −8 down.
Test [4] can be described thus: plasmodial surface anion channel blockers, osmotic lysis – cell-based, P. falciparum Indochina, OD700, 2 h, primary screen (AID 1155).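 Also: lysis reports solute entry through the parasite surface anion channel PSAC.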 To be noted: P. falciparum Indochina infected erythrocytes, higher = more signal, called active from +8 up or from −8 down.
Test [5] is described as follows: changes in parasitized red cell lysis, either direction – P. falciparum Indochina, OD700, 3 h, PSAC antagonist project, primary screen (AID 1156). The following applies: P. falciparum-infected erythrocytes, osmotic lysis, higher = more signal, called active from +8 up or from −8 down.
Test [6] can be described thus: plasmodial surface anion channel blockers, osmotic lysis – cell-based, P. falciparum Indochina, OD700, 18 h, primary screen (AID 1157). To be noted: P. falciparum Indochina infected erythrocytes, osmotic lysis OD700, 18 h; higher = more signal, called active from +8 up or from −8 down.
Test [7] is described as follows: S6 kinase pathway phospho-S6 level changes – cell-based, A549, cytoblot, luminescence, serum-stimulated, primary screen (AID 1158).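 Also: serum-stimulated A549 lung adenocarcinoma cells; signal is phosphorylated S6 detected by cytoblot immunostaining with HRP secondary.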 To be noted: 5 h, higher = more signal.
In test [8] the target is NADPH oxidase 2 (Homo sapiens) (UniProt P04839). Description: compounds shifting NOX2 Amplex Red fluorescence – cell-based, HEK293-NOX2, PMA-stimulated, NOX inhibitor project, primary screen (AID 1159). Also: test concentration not given here. To be noted: 45 min, higher = more signal, called active from +8 up or from −8 down.
Test [9] addresses NADPH oxidase 4 (Homo sapiens) (UniProt Q9NPH5). Description: compounds shifting NOX4 Amplex Red fluorescence – cell-based, HEK293-NOX4, tetracycline-induced, NOX inhibitor project, primary screen (AID 1160). The following applies: HEK293-NOX4, Amplex Red H2O2 fluorescence, 45 min; higher = more signal, called active from +8 up or from −8 down.
Test [10] has as its target NADPH oxidase 5 (Homo sapiens) (UniProt Q96PH1). Description: compounds shifting NOX5 Amplex Red fluorescence – cell-based, HEK293-NOX5, NOX inhibitor project, primary screen (AID 1161). To be noted: HEK293-NOX5, ionomycin, 45 min, higher = more signal.
The nature of test [11]: compound effects on lung adenocarcinoma cell viability – A549, calcein-AM fluorescence, 48 h, basal, profiling panel (AID 1162). Also: test concentration not given here. To be noted: higher = more signal.
A short description of test [12]: compound effects on differentiated 3T3-L1 adipocyte viability – cell-based, 3T3-L1 adipocytes, calcein-AM fluorescence, 48 h, basal, profiling panel (AID 1163). Also: test concentration not given here. The following applies: 3T3-L1 adipocytes viability, higher = more signal.
Test [13] can be described thus: compound effects on hepatocellular carcinoma cell viability – HepG2, calcein-AM fluorescence, 48 h, basal, profiling panel (AID 1164). Also: test concentration not given here. To be noted: higher = more signal.
A short description of test [14]: compound effects on multiple myeloma cell viability – MM1S, calcein-AM fluorescence, 48 h, basal, profiling panel (AID 1165).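 Also: viability of MM1S multiple myeloma cells under basal unstimulated conditions; test concentration not given here.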 To be noted: higher = more signal.
Test [15] is described as follows: calcein-AM signal in unstimulated myeloma cells – cell-based, calcein-AM fluorescence, 48 h, PK04 Diversity Set, profiling panel (AID 1166).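 Also: cells grown under basal conditions without added stimulus; test concentration not given here.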 To be noted: RPMI8226 myeloma viability, higher = more signal.
The nature of test [16]: JC-1 mitochondrial signal, unstimulated HepG2 cells – cell-based, JC-1 fluorescence, 24 h, 100 nL compound, profiling panel (AID 1167). Also: test concentration not given here. To be noted: HepG2 mitochondrial potential, higher = more signal.
The nature of test [17]: JC-1 mitochondrial signal, unstimulated adipocytes – cell-based, JC-1 fluorescence, 3T3-L1 adipocytes, 24 h, 100 nL compound, profiling panel (AID 1168). Also: test concentration not given here. The following applies: JC-1 mitochondrial fluorescence, higher = more signal, called active from +8 up or from −8 down.
Test [18] is described as follows: JC-1 mitochondrial signal, unstimulated myeloma cells – cell-based, JC-1 fluorescence, RPMI8226, 24 h, 100 nL compound, profiling panel (AID 1169). Also: test concentration not given here. The following applies: JC-1 mitochondrial potential fluorescence, higher = more signal.
Test [19] is described as follows: JC-1 mitochondrial signal, unstimulated MM1S myeloma – cell-based, JC-1 fluorescence, 24 h, 100 nL compound, profiling panel (AID 1170). Also: test concentration not given here. To be noted: MM1S mitochondrial potential, higher = more signal.
The nature of test [20]: resazurin metabolic signal in A549 cells – cell-based, resazurin fluorescence, 24 h, PK04 Diversity Set, profiling panel (AID 1171). Also: test concentration not given here. To be noted: A549 viability, higher = more signal, called active from +8 up or from −8 down. (Alamar Blue is a resazurin reagent that responds to reducing activity.)

Sequence of NADPH oxidase 2 (Homo sapiens) (P04839 whole entry, looked up): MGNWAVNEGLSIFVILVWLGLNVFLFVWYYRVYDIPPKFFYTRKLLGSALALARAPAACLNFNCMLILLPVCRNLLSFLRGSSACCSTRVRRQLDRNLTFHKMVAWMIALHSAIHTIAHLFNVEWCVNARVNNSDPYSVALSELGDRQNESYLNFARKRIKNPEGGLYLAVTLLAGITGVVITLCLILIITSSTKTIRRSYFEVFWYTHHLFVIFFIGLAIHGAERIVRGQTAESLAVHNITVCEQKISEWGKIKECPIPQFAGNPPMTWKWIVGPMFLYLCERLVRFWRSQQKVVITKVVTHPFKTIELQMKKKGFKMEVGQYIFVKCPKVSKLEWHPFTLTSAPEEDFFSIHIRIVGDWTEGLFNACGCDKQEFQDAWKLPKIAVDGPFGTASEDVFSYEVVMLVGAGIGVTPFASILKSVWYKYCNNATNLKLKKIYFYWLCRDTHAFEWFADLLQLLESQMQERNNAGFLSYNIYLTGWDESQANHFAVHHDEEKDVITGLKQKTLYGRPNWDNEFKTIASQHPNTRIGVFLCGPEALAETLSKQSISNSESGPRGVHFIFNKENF
Sequence of NADPH oxidase 4 (Homo sapiens) (Q9NPH5 whole entry, looked up): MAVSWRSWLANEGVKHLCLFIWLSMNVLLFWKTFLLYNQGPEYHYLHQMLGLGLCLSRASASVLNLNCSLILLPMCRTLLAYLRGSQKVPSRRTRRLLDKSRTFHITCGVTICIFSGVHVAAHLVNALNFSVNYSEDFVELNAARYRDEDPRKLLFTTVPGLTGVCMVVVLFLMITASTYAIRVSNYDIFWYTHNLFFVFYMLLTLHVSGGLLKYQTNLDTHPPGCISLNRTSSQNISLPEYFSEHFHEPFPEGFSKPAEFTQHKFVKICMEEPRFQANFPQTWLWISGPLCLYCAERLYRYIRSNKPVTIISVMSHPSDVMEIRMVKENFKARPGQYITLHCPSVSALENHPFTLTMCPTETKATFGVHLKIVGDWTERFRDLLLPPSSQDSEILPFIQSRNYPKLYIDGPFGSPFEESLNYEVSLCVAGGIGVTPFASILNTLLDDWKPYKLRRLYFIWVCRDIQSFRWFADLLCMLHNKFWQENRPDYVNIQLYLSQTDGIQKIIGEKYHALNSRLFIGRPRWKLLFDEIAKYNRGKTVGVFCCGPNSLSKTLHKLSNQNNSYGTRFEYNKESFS
Sequence of NADPH oxidase 5 (Homo sapiens) (Q96PH1 whole entry, looked up): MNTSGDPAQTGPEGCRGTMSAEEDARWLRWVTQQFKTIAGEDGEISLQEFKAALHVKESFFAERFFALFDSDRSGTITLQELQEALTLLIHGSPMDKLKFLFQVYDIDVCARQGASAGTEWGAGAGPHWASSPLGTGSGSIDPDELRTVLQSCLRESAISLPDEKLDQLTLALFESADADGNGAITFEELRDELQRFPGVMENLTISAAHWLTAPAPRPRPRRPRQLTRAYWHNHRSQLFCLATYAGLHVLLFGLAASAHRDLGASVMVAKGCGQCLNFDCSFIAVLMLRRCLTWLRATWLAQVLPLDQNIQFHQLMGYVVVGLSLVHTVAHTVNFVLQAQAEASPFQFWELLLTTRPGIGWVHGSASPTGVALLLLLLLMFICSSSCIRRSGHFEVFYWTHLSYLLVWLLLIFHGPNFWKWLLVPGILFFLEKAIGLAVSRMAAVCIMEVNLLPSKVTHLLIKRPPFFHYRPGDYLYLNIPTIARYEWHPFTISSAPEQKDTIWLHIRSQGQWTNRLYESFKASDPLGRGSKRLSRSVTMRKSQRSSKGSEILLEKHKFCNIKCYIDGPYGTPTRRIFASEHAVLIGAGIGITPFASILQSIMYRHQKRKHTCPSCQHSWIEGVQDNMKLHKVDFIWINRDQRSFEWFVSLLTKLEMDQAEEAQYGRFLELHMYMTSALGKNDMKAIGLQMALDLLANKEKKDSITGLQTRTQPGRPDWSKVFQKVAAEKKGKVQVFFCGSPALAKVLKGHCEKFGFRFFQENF

With `C=CCN1C(=O)[C@]2(Cc3ccccc3)N=C(c3ccc(OCCCO)cc3)O[C@@H]2c2ccccc21`, the z-score is 0.567 (inactive) in test [1]; 33.1 (active) in [3]; 30.1 (active) in [4]; 2.14 (inactive) in test [5]; 10.2 (active) in [6]; -0.204 in test [7]. The z-score is -1.78 (inactive) in test [8]; 0.46 (inactive) in test [9]; 1.07 in test [10]; 0.0386 in test [11]; 0.146 in [12]; -1.62 in [13]. Moreover, the z-score is -3.02 in [14]; -3.91 in [15]; 0.822 in test [16]; 2.21 (inactive) in [17]; -1.21 in test [18]; -2.81 in [19]. The z-score in test [20] is -2.28 (inactive). In test [2], the composite z-score amounted to 0.43.

With `CCOC(=O)C[C@H]1[C@H](OC(=O)c2ccc(C(=O)c3ccccc3)cc2)[C@@H](NC(=O)c2ccccc2)c2cc(OCCCO)ccc2N1C(=O)c1ccccc1`, the z-score in test [1] was -0.402 (inactive); in test [3], 2.54 (inactive); in [4], 0.218 (inactive); in test [5], 0.0495 (inactive); in test [6], 0.357 (inactive); in test [7], -0.294. In addition, the z-score was -0.613 (inactive) in [8]; 0.646 (inactive) in test [9]; 0.0914 in [10]; 0.223 in test [11]; 1.05 in test [12]; 0.496 in test [13]. Besides, the z-score was 0.358 in [14]; 0.17 in [15]; 0.601 in [16]; 0.00705 (inactive) in [17]; 0.892 in test [18]; 0.0929 in [19]. The z-score in test [20] is 0.254 (inactive). The compound also had a composite z-score in test [2] of 0.228.

`COC(=O)[C@H](Cc1ccccc1)N[C@H](/C=C/C1CC1)[C@@H](O)Cc1ccccc1`: the z-score in [1] was 1.85 (inactive); in test [3], 0.786 (inactive); in test [4], -0.96 (inactive); in test [5], -0.868 (inactive); in test [6], -1.83 (inactive); in [7], 2.14. Moreover, the z-score in [8] was 0.455 (inactive); in [9] it was 0.0154 (inactive); in [10], -2.49; in test [11], -0.531; in test [12], -0.451; in [13] it was 0.021. Further, the z-score in [14] was 0.18; in test [15], 0.732; in [16], 1.46; in [17] it was 0.792 (inactive); in test [18], -0.52; in test [19], -1.88. In addition, the z-score in test [20] was 1.2 (inactive). Also, in [2], the composite z-score was -0.235.

With `COc1ccc(NC(=O)O[C@H]2[C@H](OC(=O)c3cc4ccccc4[nH]3)[C@@H](OC(=O)c3cc4ccccc4[nH]3)[C@@H](OC)O[C@@H]2CO)cc1`, the z-score in test [1] was 0.799 (inactive); in test [3] it was 2.35 (inactive); in test [4] it was -0.529 (inactive); in [5] it was 0.52 (inactive); in test [6] it was -0.955 (inactive); in [7], 1.22. In addition, the z-score in [8] is -3.65 (inactive); in test [9] it was -1.18 (inactive); in [10], -4.46; in [11], 0.349; in test [12] it was 0.203; in test [13], 0.825. Also, the z-score was -0.699 in test [14]; 0.422 in test [15]; 0.923 in test [16]; 1.93 (inactive) in test [17]; 0.168 in test [18]; -0.117 in [19]. Besides, the z-score in test [20] was -1.92 (inactive). For the same compound, in [2], the composite z-score is -0.0529.

With `COC(=O)[C@@]1(Cc2ccccc2)[C@H]2c3cc(C(=O)N(C)C)n(Cc4ccc(OC)c(OC)c4)c3C[C@H]2CN1C(=O)c1ccccc1`, the z-score was -1.95 (inactive) in [1]; 3.81 (inactive) in test [3]; 1.2 (inactive) in [4]; 0.688 (inactive) in test [5]; 1.11 (inactive) in test [6]; -0.399 in test [7]. For the same compound, the z-score is -0.415 (inactive) in test [8]; -0.865 (inactive) in test [9]; -0.0397 in test [10]; -1.29 in test [11]; -0.24 in test [12]; 0.148 in [13]. Moreover, the z-score was -1.42 in test [14]; -2.64 in test [15]; 0.811 in test [16]; -1.12 (inactive) in [17]; -0.706 in test [18]; -1.14 in test [19]. Besides, the z-score in test [20] is -1.2 (inactive). For the same compound, in [2], the composite z-score was found to be 0.211.

As to `O=C1NC(=O)C2C1C=CC(C(O)c1ccc(I)cc1)N2Nc1ccccn1` (stereo not given), the z-score in test [1] was -1.29 (inactive); in [3] it was 1.41 (inactive); in test [4] it was 0.698 (inactive); in test [5], 0.0388 (inactive); in test [6], 0.729 (inactive); in [7], -0.779. In addition, the z-score in test [8] was -1.16 (inactive); in test [9], -2.82 (inactive); in [10], -2.2; in [11], -0.0915; in test [12], -0.891; in test [13], -0.145. Besides, the z-score is -0.619 in test [14]; -0.566 in test [15]; -1.35 in test [16]; -0.47 (inactive) in [17]; 0.537 in test [18]; -0.0562 in [19]. In addition, the z-score in test [20] is -0.107 (inactive). Also, the composite z-score in test [2] amounted to 0.0701.

For the compound `CC#CC(=O)Oc1ccc(Br)cc1C=CC(=O)OCC`, the z-score was -1.17 (inactive) in test [1]; 25.5 (active) in test [3]; 7.06 (inactive) in test [4]; -0.189 (inactive) in [5]; 1.37 (inactive) in test [6]; -0.27 in test [7]. The z-score in [8] was -1.86 (inactive); in test [9] it was -2.68 (inactive); in test [10] it was 0.227; in test [11], -2.1; in test [12] it was -1.04; in test [13] it was -2.88. Also, the z-score was -3.18 in test [14]; -4.08 in [15]; -1.65 in [16]; -0.315 (inactive) in test [17]; -0.583 in test [18]; -1.84 in [19]. Moreover, the z-score in test [20] was -0.685 (inactive). This compound also showed a composite z-score in test [2] of 0.0386.

As for `C=CC[C@]1(C(=O)NCc2ccccc2)N=C(c2ccc(OCCCO)cc2)O[C@H]1c1ccccc1CN=[N+]=[N-]`, the z-score was -1.21 (inactive) in test [1]; 19.7 (active) in [3]; 2.93 (inactive) in test [4]; 3.16 (inactive) in test [5]; 0.986 (inactive) in [6]; -0.387 in [7]. Moreover, the z-score is -0.302 (inactive) in test [8]; 0.617 (inactive) in test [9]; -0.656 in test [10]; -0.774 in [11]; 0.0129 in [12]; 0.22 in test [13]. In addition, the z-score in test [14] is -1.28; in test [15] it was -1.81; in [16], 0.24; in [17] it was -0.889 (inactive); in [18] it was -0.787; in test [19], 0.407. Also, the z-score in test [20] was 0.668 (inactive). Moreover, the composite z-score in [2] stood at 0.0556.

Take `Cc1ccc(S[C@]2(C(=O)NCC(C)C)CC(=O)N(Cc3cc(C(F)(F)F)cc(C(F)(F)F)c3)[C@@H]2c2ccc(CO)cc2)cc1`: the z-score in test [1] is -0.687 (inactive); in test [3] it was 1.3 (inactive); in test [4], 0.596 (inactive); in [5], 0.664 (inactive); in test [6] it was 0.13 (inactive); in [7] it was -0.0958. Further, the z-score was 1.73 (inactive) in [8]; 0.823 (inactive) in test [9]; -0.188 in [10]; -0.174 in [11]; 0.518 in [12]; -0.527 in test [13]. For the same compound, the z-score in test [14] is -0.741; in test [15], -0.744; in test [16], -0.444; in test [17], -0.612 (inactive); in [18] it was 0.244; in test [19], -0.133. In [20], the z-score was -0.0187 (inactive). Further, in [2], the composite z-score came out at 0.2.

These data come from PubChem BioAssay.
